The record followed here is PubChem BioAssay AID2107 (National Center for Advancing Translational Sciences (NCATS), 2009).

Among all 240,000 compounds or so, about 20 (0.008%) were called active. Inconclusive results (about 1%) are left out. The call rests on the fitted dose curve; in most records, active means well fitted inhibition curve with a large enough effect; inconclusive means small, poorly fitted or top-dose-only effect, or effect the other way; inactive means flat fitted curve, though single readings scatter. The list is a sample of the results.

Chain of Alpha-galactosidase A (Homo sapiens) (P06280 32-429 limits assumed): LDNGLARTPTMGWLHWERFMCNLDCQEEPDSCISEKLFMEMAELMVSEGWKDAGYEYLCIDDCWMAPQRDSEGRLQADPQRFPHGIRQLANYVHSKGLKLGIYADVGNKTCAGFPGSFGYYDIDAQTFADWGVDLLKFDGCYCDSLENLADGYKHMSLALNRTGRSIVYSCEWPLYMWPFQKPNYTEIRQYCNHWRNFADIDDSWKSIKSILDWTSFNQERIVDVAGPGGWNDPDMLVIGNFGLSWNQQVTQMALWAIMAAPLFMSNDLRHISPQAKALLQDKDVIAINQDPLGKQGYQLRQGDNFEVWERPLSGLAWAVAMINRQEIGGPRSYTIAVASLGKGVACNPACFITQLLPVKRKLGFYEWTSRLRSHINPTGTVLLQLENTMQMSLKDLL

The experiment deals with Alpha-galactosidase A (Homo sapiens) (UniProt P06280). The experiment in a line: qHTS Assay for Inhibitors and Activators of Human alpha-Galactosidase From Spleen Homogenate.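 Further: 0% = enzyme with vehicle and -100% = no enzyme basal signal.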 Particulars: 4MU-alpha-Gal fluorescence, 40 min; series mostly up to 80 µM. The source says:
NIH Chemical Genomics Center [NCGC] NIH Molecular Libraries Probe Production Centers Network [MLPCN] MLPCN Grant: R03 MH084842-01 Assay Submitter (PI): Wei Zheng NCGC Assay Overview: Alpha-galactosidase is a homodimeric glycoprotein that hydrolyzes the terminal alpha-galactosyl moieties from glycolipids and glycoproteins. Deficiency of this enzyme results in Fabry Disease with progressive accumulation of globotriaosylceramide and other glycosphingolipids in vascular endothelial cells that causes renal failure, myocardial infarction and stroke, and premature death in patients. It has been reported that the improper folding and trafficking of alpha-galactosidase resulting from genetic mutations may account for a significant number of Fabry patients. […] We optimized this alpha-galactosidase assay in 1536-well plate format for identification of novel small molecule inhibitors or activators with structures other than the sugar analogs in order to develop new pharmacological chaperones. In particular, this assay is directed towards discovering compounds active in more natural setting, tissue homogenate, that may have been missed by screens of the purified enzyme under more stringent conditions.
NCGC Assay Protocol Summary: This is a fluorogenic enzyme assay with 4-methylumbelliferyl-alpha-D-galactopyranoside as the substrate and human spleen homogenate containing alpha-galactosidase as the enzyme preparation. Upon hydrolysis of this fluorogenic substrate, the resulting product, 4-methylumbelliferone (which excites at 365 nm and emits at 440 nm) can be detected by a fluorescence plate reader. Data were normalized to the controls for basal activity (without enzyme) and 100% activity (with enzyme). The AC50 values were determined from concentration-response data modeled with the standard Hill equation. Assay buffer: 50 mM citric acid (titrated with potassium phosphate to pH 5.0), 0.01% Tween-20 (pH 5.0 is an optimal condition for this enzyme assay) 1536-well assay protocol for the alpha-galactosidase from human spleen homogenate: (1) Add 2 ul/well spleen homogenate (1 ug) (2) Add 23 nL compounds in DMSO solution. The final titration was 0.5 nM to 58 uM. (3) Add 2 ul of substrate (1 mM final) (4) Incubate at 37C for 40 min (5) Add 2 ul stop solution (1M NaOH and 1M Glycine mixture, pH 10) (6) Detect the assay plate in a ViewLux plate reader (PerkinElmer) with Ex=365 nm and Em=440nm. Keywords: Alpha-galactosidase, Fabry Disease, pharmacological chaperone, chaperone therapy, high throughput screening, alpha- galactosidase inhibitor, MLSMR, MLSCN, NIH Roadmap, qHTS and NCGC
In general terms: In qHTS, concentration-response curves come from the screen itself.
Turning to `CCn1c(SCC(=O)N/N=C/c2ccncc2)nc2ccccc21`, the activity change, negative = inhibition result is “inactive”. Take `Cc1ccc(Br)cc1`: the activity change, negative = inhibition result was “inactive”. The entry for `COc1ccc(C(=O)C2CCCN(C(=O)c3cnsn3)C2)c(C)c1` (stereo not given) is “inactive”.

`CC(C)(C)c1ccc(OC2=CS(=O)(=O)c3ccccc32)cc1`: the activity change, negative = inhibition result was “inactive”.

Regarding `CCn1cc(C(=O)NCCCN2CCCCCC2)c(=O)c2cc(S(=O)(=O)N3CCc4ccccc4C3)ccc21`, the activity change, negative = inhibition entry was “inactive”. As for `Cc1ccc(C)c(NS(=O)(=O)c2cc(Br)cnc2N)c1`, the entry is “inactive”; as for `CCN(CC)/[N+]([O-])=N/Oc1cc(O/[N+]([O-])=N/N2CCCC2CO)c([N+](=O)[O-])cc1[N+](=O)[O-]` (stereo not given), “inactive”; as for `CCn1c(NC(=O)c2nn(C)cc2Br)nc2ccccc21`, “inactive”. As for `O=C(/C=C/Sc1ncn[nH]1)c1ccc(Cl)cc1`, the entry is “inactive”; as for `Cc1cc(C)nc(SC(C)C(=O)N/N=C/c2cccs2)n1` (stereo not given), “inactive”; as for `CCN(CC)CCN1C(=O)C(=O)/C(=C(/O)c2cnn(-c3ccccc3)c2C)C1c1cccs1` (stereo not given), “inactive”. As for `Cc1cc(F)ccc1S(=O)(=O)N1CCCOC1CNC(=O)C(=O)NCCC1=CCCCC1` (stereo not given), the entry is “inactive”. Consider `CN(Cc1nc2ccc(F)cc2[nH]1)Cc1nc(CC2CC2)no1`, for which the activity change, negative = inhibition entry is “inactive”. The entry for `COc1ccc(C(CCN2CCOCC2)c2c(OC)cc(OC)c3c2OC(=O)CC3c2ccc(OC)cc2)cc1` (stereo not given) is “inactive”. The entry for `O=C1C2C(c3ccccc3)CC=CC2C(c2ccoc2)N1Cc1ccccc1` (stereo not given) is “inactive”. As for `O=C1C[C@@H](c2ccc3ccccc3c2)N1S(=O)(=O)c1ccccc1[N+](=O)[O-]`, the entry is “inactive”.

In the case of `Cc1onc(-c2c(Cl)cccc2Cl)c1C(=O)NNC(=O)c1c(-c2c(Cl)cccc2Cl)noc1C`, the activity change, negative = inhibition result was “inactive”. As for `COc1ccc(C(=O)C[n+]2ccc(N)c(C)c2C)cc1`, the entry is “inactive”; as for `CCN(C(=O)COC(=O)c1cc(NS(=O)(=O)c2ccc(Cl)c([N+](=O)[O-])c2)ccc1O)C1CCCCC1`, “inactive”; as for `Cc1ccc(-c2nn(-c3ccccc3)cc2C(=O)Nc2cccc(S(=O)(=O)N3CCOCC3)c2)cc1`, “inactive”.

Turning to `CCc1nc(C)cn1S(=O)(=O)c1cc([N+](=O)[O-])ccc1Cl`, the activity change, negative = inhibition result is “inactive”. `COc1ccc(CN2CCC(c3nc4ccc(Cl)cc4[nH]3)CC2)cc1`: the activity change, negative = inhibition entry was “inactive”. The entry for `O=C(COc1ccc(NC(=O)c2ccccc2[N+](=O)[O-])cc1)c1ccc(F)cc1` is “inactive”. As to `C=C1CCN(C(CC(C)C)C(=O)N2CCOCC2)S(=O)(=O)c2ccccc21` (stereo not given), the activity change, negative = inhibition result is “inactive”. As for `CC(C)C[C@@H](N)c1nnc(SCC(=O)c2ccc(Cl)cc2)o1`, the entry is “inactive”. Regarding `Fc1ccc(Cl)cc1-c1nc(Nc2ccncc2)c2nccnc2n1`, the activity change, negative = inhibition entry is “inactive”. As for `Cc1scc(C(=O)NNC(=S)NCc2ccccc2)c1C`, the entry is “inactive”; as for `Cc1cccc(-[n+]2c(-c3cccc(Br)c3)[nH]c3nc4ccccc4nc32)c1`, “inactive”; as for `O=[N+]([O-])c1ccccc1S(=O)(=O)Nc1cccc2cccnc12`, “inactive”. With `C=C1CCN(Cc2ccc(OC)cc2)S(=O)(=O)c2ccccc21`, the activity change, negative = inhibition result is “inactive”. The entry for `COc1cc(OC)c2c(c1C(CCN1CCCCC1)c1ccc(N(C)C)cc1)OC(=O)CC2c1ccc(N(C)C)cc1` (stereo not given) is “inactive”; for `CCN(CC)S(=O)(=O)c1ccc(N(C)Cc2ccc(C(F)(F)F)cc2)nc1` it is “inactive”. As for `CCOc1ccc(NC(=O)CN(C)CC(=O)Nc2cccc(Cl)c2C)cc1OCC`, the entry is “inactive”.

In the case of `Cc1cccc(NC(=S)Nc2ccc3cn[nH]c3c2)c1`, the activity change, negative = inhibition entry was “inactive”.

On to `O=C(CCl)N(Cc1cccc([N+](=O)[O-])c1)c1cccc(Cl)c1`, for which the activity change, negative = inhibition result was “inactive”. As for `CCCCc1nn(-c2ccccc2C(F)(F)F)c(=O)n1Cc1ccc(-c2ccccc2S(=O)(=O)NC(=O)c2sccc2C)cc1`, the entry is “inactive”; as for `CCCCC/C=C/C=C/C=O`, “inactive”.

Take `CC(Sc1nnc2c(n1)C1CCC2(C)C1(C)C)C(=O)Nc1ccccc1` (stereo not given): the activity change, negative = inhibition entry was “inactive”.

As to `CO[C@@]12[C@@H](COC(N)=O)C3=C(C(=O)C(C)=C(N)C3=O)N1C[C@@H]1N[C@@H]12`, the activity change, negative = inhibition entry is “inactive”. As for `O=C1CN(Cc2ccccc2)S(=O)(=O)c2ccccc21`, the entry is “inactive”; as for `CCOC(=O)Cn1c(=O)sc2cccc(Cl)c21`, “inactive”; as for `Cc1nc2c(C(=O)NCc3cccs3)cnn2c(C)c1Cc1ccc(F)cc1`, “inactive”. As for `Cc1ccc(OCC(=O)Nc2ccccc2Sc2ccc(Cl)cc2)c([N+](=O)[O-])n1`, the entry is “inactive”; as for `Cc1cc2oc(=O)cc(-c3ccccc3)c2c(C)c1-c1ccc(OC(F)(F)F)cc1`, “inactive”.

Regarding H-EHIPA-OH, the activity change, negative = inhibition result is “inactive”.

As for `O=C(NC1CCN(Cc2ccccc2)CC1)c1ccc(Oc2cc(Cl)cc(Cl)c2)o1`, the activity change, negative = inhibition entry is “inactive”. As for `Cc1ccc(CNC(=O)C2(C(F)(F)F)C/C(=C\Cc3ccccc3)CCCO2)o1` (stereo not given), the entry is “inactive”; as for `CCCC[C@@H]1C[C@H]1C(NC(=O)c1ccco1)c1ccc(C(=O)OC)cc1` (stereo not given in full), “inactive”; as for `CCCN1CCC(=O)N(C(CSc2ccc(OC)cc2)Cc2ccccc2)CC1` (stereo not given), “inactive”. The entry for `COc1ccc(C2/C=C\CN(C(=O)c3ccc(C)cc3)C(Cc3ccccc3)C(=O)N2Cc2ccc(F)cc2)cc1` (stereo not given) is “inactive”; for `c1ccc2c(Nc3ccncc3)nc(-c3ccc4c(c3)OCO4)nc2c1` it is “inactive”; for `COc1ccc(-c2ccc(OC)c(C3C4C=CCC(C)C4C(=O)N3Cc3ccccc3)c2)cc1C` (stereo not given) it is “inactive”. The entry for `S=C(NCCc1ccccc1)NCc1ccccc1Cl` is “inactive”; for `C=CCN(C(=O)c1cc(C)cc(C)c1)C1(C(=O)Nc2ccccc2)CCN(C(C)C)CC1` it is “inactive”. As for `CCCCCOc1ccc(/C=C/C(=O)NCCc2nc3ccccc3[nH]2)cc1OC`, the activity change, negative = inhibition result was “inactive”. The entry for `O=C(O)C1CC=CC2CCN(C3CCCCC3)C(=O)C21` (stereo not given) is “inactive”; for `CCOc1cc(-c2conc2N)cc(OCC)c1OCC` it is “inactive”.

On to `CC1(OC(=O)c2ccc(Cl)nc2)C(=O)Cc2cc(-c3ccsc3)ncc2C1=O` (stereo not given), for which the activity change, negative = inhibition is 4.14% [at 17.5 µM] (inactive). For the molecule `O=C(O)CCc1nc2cc(Cl)ccc2n(Cc2ccccc2)c1=O`, the activity change, negative = inhibition entry was “inactive”. On to `Cc1ccc(S(=O)(=O)c2nc(NCCCn3ccnc3)sc2Cl)cc1`, for which the activity change, negative = inhibition result is “inactive”. As for `COc1cccc2sc(N(CCCN(C)C)C(=O)C(c3ccccc3)c3ccccc3)nc12`, the entry is “inactive”; as for `CC(=O)OCCC(C)C`, “inactive”; as for `CN(C)CCOCCOc1ccc(Cl)c2ccccc12`, “inactive”. As for `COC(=O)CCc1ccccc1S(=O)(=O)N(CCC(=O)OC)Cc1ccccc1`, the entry is “inactive”; as for `CC(C)C(NS(=O)(=O)c1ccc(-c2ccc(Br)cc2)cc1)C(=O)O` (stereo not given), “inactive”.
